Measurements from PubChem BioAssay AID1159580 (chemical genetic matrix, 2015).
Hit rate of the full screen: of about 5,500 compounds, about 2,000 (36%) were called active. Another 18% or so got no clear call; they are omitted. No stated cut-off is given here; in the data, active means normalized growth mostly below about 0.91 (no sharp cut-off); inconclusive means no clear call, values can overlap the other calls; inactive means mostly above about 0.92. This is one part of the list.

Test: chemical genetic growth profiling, strain panel (AID 1159580);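 further: tested at 20 µM; growth read once vehicle control cultures reached saturation at 30 °C; 1 = growth at the plate median or of vehicle wells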
Conditions: growth OD

Measured: normalized growth

Cn1c([N+](=O)[O-])cnc1COC(N)=O
inactive: S. cerevisiae deletion strains, locus YJR075W, strain HOC1, stronger effect = lower value 1.02 | S. cerevisiae deletion strains, locus YKL009W, strain mrt4, stronger effect = lower value 1.01 | S. cerevisiae deletion strains, locus YKL068W, stronger effect = lower value 0.991 | S. cerevisiae deletion strains, locus YKL085W, strain MDH1 (second series), stronger effect = lower value 0.994 | S. cerevisiae deletion strains, locus YKL085W, strain MDH1, stronger effect = lower value 0.994 | S. cerevisiae deletion strains, locus YKL160W, strain elf1, stronger effect = lower value 1.02 | S. cerevisiae deletion strains, locus YKL190W, strain CNB1, stronger effect = lower value 1 | S. cerevisiae deletion strains, locus YKR001C, strain vps1, stronger effect = lower value 0.976 | S. cerevisiae deletion strains, locus YKR026C, strain gcn3, stronger effect = lower value 0.998 | S. cerevisiae deletion strains, locus YKR091W, strain srl3, stronger effect = lower value 0.998 | S. cerevisiae deletion strains, locus YLL001W, strain dnm1, stronger effect = lower value 1.03 | S. cerevisiae deletion strains, locus YLL026W, stronger effect = lower value 1 | S. cerevisiae deletion strains, locus YLL041C, strain sdh2, stronger effect = lower value 0.993 | S. cerevisiae deletion strains, locus YLR027C, strain aat2, stronger effect = lower value 1.01 | S. cerevisiae deletion strains, locus YLR039C, strain RIC1, stronger effect = lower value 1.02 | S. cerevisiae deletion strains, locus YLR058C, strain SHM2, stronger effect = lower value 1.01 | S. cerevisiae deletion strains, locus YLR102C, strain apc9, stronger effect = lower value 0.986 | S. cerevisiae deletion strains, locus YLR113W, strain HOG1, stronger effect = lower value 1.03 | S. cerevisiae deletion strains, locus YLR221C, strain rsa3, stronger effect = lower value 0.978 | S. cerevisiae deletion strains, locus YLR258W, strain gsy2, stronger effect = lower value 1.02 | S. cerevisiae deletion strains, locus YLR262C, strain YPT6 (second series), stronger effect = lower value 1 | S. cerevisiae deletion strains, locus YLR262C, strain YPT6, stronger effect = lower value 1.05 | S. cerevisiae deletion strains, locus YLR268W, strain sec22, stronger effect = lower value 0.991 | S. cerevisiae deletion strains, locus YLR320W, strain mms22, stronger effect = lower value 0.983 | S. cerevisiae deletion strains, locus YLR330W, strain CHS5, stronger effect = lower value 1.01 | S. cerevisiae deletion strains, locus YLR342W, strain FKS1 (second series), stronger effect = lower value 0.982 | S. cerevisiae deletion strains, locus YLR342W, strain FKS1, stronger effect = lower value 0.998 | S. cerevisiae deletion strains, locus YLR357W, strain rsc2, stronger effect = lower value 0.989 | S. cerevisiae deletion strains, locus YLR370C, strain arc18, stronger effect = lower value 1.02 | S. cerevisiae deletion strains, locus YLR371W, strain rom2, stronger effect = lower value 0.988 | S. cerevisiae deletion strains, locus YLR384C, strain iki3, stronger effect = lower value 1 | S. cerevisiae deletion strains, locus YLR418C, strain cdc73, stronger effect = lower value 0.962 | S. cerevisiae deletion strains, locus YML016C, strain PPZ1, stronger effect = lower value 1 | S. cerevisiae deletion strains, locus YML032C, strain rad52, stronger effect = lower value 0.984 | S. cerevisiae deletion strains, locus YML120C, strain ndi1, stronger effect = lower value 0.999 | S. cerevisiae deletion strains, locus YML124C, strain tub3, stronger effect = lower value 0.99 | S. cerevisiae deletion strains, locus YMR058W, strain fet3, stronger effect = lower value 1.01 | S. cerevisiae deletion strains, locus YMR078C, strain ctf18, stronger effect = lower value 0.983 | S. cerevisiae deletion strains, locus YMR125W, strain sto1, stronger effect = lower value 0.991 | S. cerevisiae deletion strains, locus YMR129W, stronger effect = lower value 1.01 | S. cerevisiae deletion strains, locus YMR205C, strain PFK2, stronger effect = lower value 0.982 | S. cerevisiae deletion strains, locus YMR223W, strain ubp8, stronger effect = lower value 0.994 | S. cerevisiae deletion strains, locus YMR231W, strain pep5, stronger effect = lower value 1.01 | S. cerevisiae deletion strains, locus YMR263W, strain SAP30, stronger effect = lower value 1.01 | S. cerevisiae deletion strains, locus YMR307W, strain GAS1, stronger effect = lower value 0.981 | S. cerevisiae deletion strains, locus YNL067W, strain RPL9B, stronger effect = lower value 1.01 | S. cerevisiae deletion strains, locus YNL071W, strain lat1, stronger effect = lower value 1 | S. cerevisiae deletion strains, locus YNL153C, strain GIM3, stronger effect = lower value 1.01 | S. cerevisiae deletion strains, locus YNL183C, strain NPR1, stronger effect = lower value 0.957 | S. cerevisiae deletion strains, locus YNL209W, strain ssb2, stronger effect = lower value 1.01 | S. cerevisiae deletion strains, locus YNL233W, strain BNI4, stronger effect = lower value 1.01 | S. cerevisiae deletion strains, locus YNL248C, strain rpa49, stronger effect = lower value 0.995 | S. cerevisiae deletion strains, locus YNL250W, strain rad50, stronger effect = lower value 0.986 | S. cerevisiae deletion strains, locus YNL271C, strain bni1, stronger effect = lower value 0.978 | S. cerevisiae deletion strains, locus YNL298W, strain CLA4, stronger effect = lower value 0.988 | S. cerevisiae deletion strains, locus YNL307C, strain MCK1, stronger effect = lower value 0.984 | S. cerevisiae deletion strains, locus YNL322C, strain KRE1 (second series), stronger effect = lower value 1.02 | S. cerevisiae deletion strains, locus YNR049C, strain mso1, stronger effect = lower value 1.01 | S. cerevisiae deletion strains, locus YNR052C, strain pop2, stronger effect = lower value 0.989 | S. cerevisiae deletion strains, locus YOL006C, strain TOP1, stronger effect = lower value 1.05 | S. cerevisiae deletion strains, locus YOL012C, strain htz1 0.743 | S. cerevisiae deletion strains, locus YOL147C, strain pex11, stronger effect = lower value 0.981 | S. cerevisiae deletion strains, locus YOR001W, strain rrp6, stronger effect = lower value 0.963 | S. cerevisiae deletion strains, locus YOR061W, strain CKA2, stronger effect = lower value 1.01 | S. cerevisiae deletion strains, locus YOR069W, strain VPS5, stronger effect = lower value 1 | S. cerevisiae deletion strains, locus YOR070C, strain gyp1, stronger effect = lower value 0.996 | S. cerevisiae deletion strains, locus YOR080W, strain dia2, stronger effect = lower value 1.01 | S. cerevisiae deletion strains, locus YOR083W, strain WHI5, stronger effect = lower value 1.03 | S. cerevisiae deletion strains, locus YOR106W, strain vam3, stronger effect = lower value 1.03 | S. cerevisiae deletion strains, locus YOR136W, strain idh2, stronger effect = lower value 0.978 | S. cerevisiae deletion strains, locus YOR144C, strain elg1, stronger effect = lower value 0.972 | S. cerevisiae deletion strains, locus YOR184W, strain ser1, stronger effect = lower value 1.01 | S. cerevisiae deletion strains, locus YOR231W, strain MKK1, stronger effect = lower value 0.997 | S. cerevisiae deletion strains, locus YOR265W, strain rbl2, stronger effect = lower value 1 | S. cerevisiae deletion strains, locus YOR270C, strain vph1, stronger effect = lower value 1 | S. cerevisiae deletion strains, locus YOR290C, strain snf2, stronger effect = lower value 1.03 | S. cerevisiae deletion strains, locus YOR316C, strain cot1, stronger effect = lower value 0.993 | S. cerevisiae deletion strains, locus YPL051W, strain arl3, stronger effect = lower value 1.03 | S. cerevisiae deletion strains, locus YPL078C, strain atp4, stronger effect = lower value 1.03 | S. cerevisiae deletion strains, locus YPL106C, strain sse1, stronger effect = lower value 1.02 | S. cerevisiae deletion strains, locus YPL240C, strain hsp82, stronger effect = lower value 1.01 | S. cerevisiae deletion strains, locus YPL241C, strain CIN2, stronger effect = lower value 1.01 | S. cerevisiae deletion strains, locus YPL256C, strain CLN2, stronger effect = lower value 0.999 | S. cerevisiae deletion strains, locus YPR119W, strain clb2, stronger effect = lower value 0.981 | S. cerevisiae deletion strains, locus YPR141C, strain kar3, stronger effect = lower value 0.983 | S. cerevisiae deletion strains, locus YPR163C, strain tif3, stronger effect = lower value 0.99 | S. cerevisiae deletion strains, locus YPR167C, strain met16, stronger effect = lower value 0.992 | S. cerevisiae deletion strains, strain wtn01, stronger effect = lower value 0.984 | S. cerevisiae strains, strain wild type, stronger effect = lower value 1.01
